# Data published in PubChem BioAssay.
# The source made the active and inactive calls.
# Key:
# [1] = small molecules captured by biotinylated probe aFSTL3 – biochemical, small-molecule microarray, fluorescence 635/667, stem cell growth factor project, primary screen (AID 1064); details: higher = more signal;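 further: measures binding of the biotinylated anti-FSTL3 antibody to printed compounds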
# [2] = binders from COS7 lysate, DM2A8 probe, primary screen, torsin A project, cell lysate, small-molecule microarray, fluorescence 635/667 (AID 1065); details: higher = more signal, COS7 lysate expressing mutant human TOR1A
# [3] = small molecules captured by biotinylated probe aFGF2 – biochemical, small-molecule microarray, fluorescence 635/667, stem cell growth factor project, primary screen (AID 1067); details: higher = more signal;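 further: measures binding of biotinylated aFGF2 protein to printed compounds on slides; z-score merges feature fluorescence and signal-to-noise across triplicate slides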
# [4] = small molecules captured by biotinylated probe aFGF10 – biochemical, small-molecule microarray, fluorescence 635/667, stem cell growth factor project, primary screen (AID 1071); details: higher = more signal;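 further: score merges 667 nm spot intensity and signal to noise from triplicate slides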
# [5] = target: Neurogenic locus notch homolog protein 2 (Homo sapiens) (UniProt Q04721); experiment: small molecules binding Notch2 protein – biochemical, small-molecule microarray, 635 nm fluorescence, stem cell growth factors, primary screen (AID 1073); details: higher = more signal
# Chain of Neurogenic locus notch homolog protein 2 (Homo sapiens) (Q04721 whole entry, looked up, canonical isoform): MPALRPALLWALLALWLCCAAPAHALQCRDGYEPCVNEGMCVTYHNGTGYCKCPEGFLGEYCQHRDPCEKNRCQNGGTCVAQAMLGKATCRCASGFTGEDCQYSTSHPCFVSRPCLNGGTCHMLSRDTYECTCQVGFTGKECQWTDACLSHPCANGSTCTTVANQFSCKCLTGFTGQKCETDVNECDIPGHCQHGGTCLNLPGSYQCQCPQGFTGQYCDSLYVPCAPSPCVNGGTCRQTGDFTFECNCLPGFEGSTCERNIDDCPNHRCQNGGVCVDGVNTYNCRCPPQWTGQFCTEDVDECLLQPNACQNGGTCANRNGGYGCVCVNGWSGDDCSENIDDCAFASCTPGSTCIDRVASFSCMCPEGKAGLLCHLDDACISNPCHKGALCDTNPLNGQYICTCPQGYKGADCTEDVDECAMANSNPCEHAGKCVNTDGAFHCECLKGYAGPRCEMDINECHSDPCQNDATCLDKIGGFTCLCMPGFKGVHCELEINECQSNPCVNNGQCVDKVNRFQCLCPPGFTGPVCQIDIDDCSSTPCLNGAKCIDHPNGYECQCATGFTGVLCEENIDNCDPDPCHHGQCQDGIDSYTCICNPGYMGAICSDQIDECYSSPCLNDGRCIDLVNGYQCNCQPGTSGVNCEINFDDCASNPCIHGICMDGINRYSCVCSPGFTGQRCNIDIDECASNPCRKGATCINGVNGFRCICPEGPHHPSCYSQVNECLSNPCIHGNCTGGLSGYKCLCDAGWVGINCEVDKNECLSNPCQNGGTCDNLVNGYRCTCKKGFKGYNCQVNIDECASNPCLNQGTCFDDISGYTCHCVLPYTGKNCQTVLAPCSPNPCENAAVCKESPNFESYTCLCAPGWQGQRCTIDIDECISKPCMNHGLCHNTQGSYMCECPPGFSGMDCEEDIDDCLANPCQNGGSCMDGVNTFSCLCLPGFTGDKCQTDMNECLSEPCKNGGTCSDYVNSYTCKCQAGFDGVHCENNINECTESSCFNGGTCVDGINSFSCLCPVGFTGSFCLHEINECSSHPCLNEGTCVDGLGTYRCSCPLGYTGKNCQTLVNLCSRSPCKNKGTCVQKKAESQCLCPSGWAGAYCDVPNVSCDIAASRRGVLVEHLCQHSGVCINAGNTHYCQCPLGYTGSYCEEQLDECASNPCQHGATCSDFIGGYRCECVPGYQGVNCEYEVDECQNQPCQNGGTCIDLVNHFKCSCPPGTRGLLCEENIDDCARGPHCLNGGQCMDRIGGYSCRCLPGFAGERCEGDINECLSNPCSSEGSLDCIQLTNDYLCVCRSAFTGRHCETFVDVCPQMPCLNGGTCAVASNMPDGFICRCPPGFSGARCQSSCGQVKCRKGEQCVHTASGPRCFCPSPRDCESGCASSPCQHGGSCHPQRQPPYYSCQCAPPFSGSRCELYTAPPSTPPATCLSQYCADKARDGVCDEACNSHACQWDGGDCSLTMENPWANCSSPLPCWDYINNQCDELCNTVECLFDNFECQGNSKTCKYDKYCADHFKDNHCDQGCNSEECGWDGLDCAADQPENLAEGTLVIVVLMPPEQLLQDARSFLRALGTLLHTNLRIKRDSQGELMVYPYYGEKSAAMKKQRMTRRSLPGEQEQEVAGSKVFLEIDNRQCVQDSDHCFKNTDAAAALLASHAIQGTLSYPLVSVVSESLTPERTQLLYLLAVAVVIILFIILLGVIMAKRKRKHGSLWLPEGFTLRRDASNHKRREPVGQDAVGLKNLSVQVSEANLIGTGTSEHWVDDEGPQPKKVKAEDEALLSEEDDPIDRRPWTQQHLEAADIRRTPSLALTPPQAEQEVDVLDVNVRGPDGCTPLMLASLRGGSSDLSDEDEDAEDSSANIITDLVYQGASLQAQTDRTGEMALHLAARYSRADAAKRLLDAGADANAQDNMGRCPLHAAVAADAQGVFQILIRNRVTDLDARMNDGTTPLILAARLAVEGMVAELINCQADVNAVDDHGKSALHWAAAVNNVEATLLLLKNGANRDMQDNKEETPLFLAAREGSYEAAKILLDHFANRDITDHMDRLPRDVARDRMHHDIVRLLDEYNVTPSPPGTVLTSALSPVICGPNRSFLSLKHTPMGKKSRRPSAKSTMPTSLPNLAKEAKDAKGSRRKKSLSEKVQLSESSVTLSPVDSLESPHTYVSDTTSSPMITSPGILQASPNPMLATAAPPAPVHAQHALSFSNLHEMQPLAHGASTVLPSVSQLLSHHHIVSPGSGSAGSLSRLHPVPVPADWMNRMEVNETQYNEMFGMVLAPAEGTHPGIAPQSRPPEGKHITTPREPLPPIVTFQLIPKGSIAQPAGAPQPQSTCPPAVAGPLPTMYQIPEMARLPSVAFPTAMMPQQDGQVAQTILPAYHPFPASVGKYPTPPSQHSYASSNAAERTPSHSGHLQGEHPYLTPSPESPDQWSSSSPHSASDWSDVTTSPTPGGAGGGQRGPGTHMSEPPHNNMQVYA
# [6] = target: Pro-neuregulin-1, membrane-bound isoform (Homo sapiens) (UniProt Q02297); experiment: small molecules binding neuregulin-1 protein – biochemical, small-molecule microarray, fluorescence 635/667, psychiatric disease protein project, primary screen (AID 1075); details: NRG1 binding, 635 nm fluorescence, higher = more signal;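 further: score combines 667 nm spot fluorescence with signal to noise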
# Chain of Pro-neuregulin-1, membrane-bound isoform (Homo sapiens) (Q02297 whole entry, looked up, the tested form may be a part, canonical isoform): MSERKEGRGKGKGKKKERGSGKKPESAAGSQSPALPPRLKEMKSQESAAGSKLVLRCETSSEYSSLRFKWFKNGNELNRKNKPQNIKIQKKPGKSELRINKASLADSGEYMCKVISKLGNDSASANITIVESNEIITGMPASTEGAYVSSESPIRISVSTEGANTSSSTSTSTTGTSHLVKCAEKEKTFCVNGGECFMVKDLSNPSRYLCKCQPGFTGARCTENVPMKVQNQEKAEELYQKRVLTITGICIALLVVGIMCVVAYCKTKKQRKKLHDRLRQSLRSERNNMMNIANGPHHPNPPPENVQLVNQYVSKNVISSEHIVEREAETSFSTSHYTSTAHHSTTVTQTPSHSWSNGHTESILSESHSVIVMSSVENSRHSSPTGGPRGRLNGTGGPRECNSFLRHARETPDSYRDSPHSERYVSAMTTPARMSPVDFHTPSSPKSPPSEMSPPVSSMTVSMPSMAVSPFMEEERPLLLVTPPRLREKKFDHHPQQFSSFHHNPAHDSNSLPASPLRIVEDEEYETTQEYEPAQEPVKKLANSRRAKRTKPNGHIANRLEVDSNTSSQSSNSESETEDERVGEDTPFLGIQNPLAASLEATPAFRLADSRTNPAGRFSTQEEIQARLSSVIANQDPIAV
# [7] = test system: Neuregulin-1 EGF-like domain; experiment: small molecules binding NRG1 EGF domain – biochemical, small-molecule microarray, 635 nm fluorescence, primary screen (AID 1081); details: higher = more signal;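 further: binding of the protein to compounds printed on small-molecule microarray slides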
# [8] = FRG1 expression reporter modulators in myotubes – cell-based, C2C12 myotubes, firefly/Renilla luciferase, luminescence, FRG1 inhibition for FSHD, primary screen (AID 1084); details: FRG1 promoter luciferase, higher = more signal, called active from +8 up or from −8 down
# [9] = small molecules captured by biotinylated probe aFST – biochemical, small-molecule microarray, fluorescence 635/667, stem cell growth factor project, primary screen (AID 1086); details: higher = more signal;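 further: score merges 667 nm fluorescence with signal-to-noise of each printed compound spot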
# [10] = binders of probe aHhip on microarray, primary screen, stem cell growth factor project, biochemical, small-molecule microarray, fluorescence 635/667 (AID 1087); details: higher = more signal;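 further: score merges spot fluorescence at 667nm with spot signal to noise ratio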
# [11] = test system: PRMT1 (protein arginine N-methyltransferase 1); experiment: small molecules binding arginine methyltransferase PRMT1 – biochemical, small-molecule microarray, 635 nm fluorescence, primary screen (AID 1088); details: higher = more signal;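 further: binding of Prmt1 protein to compounds spotted on small-molecule microarray slides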
# [12] = growth effects on S. cerevisiae YJM789 – YJM789 clinical isolate, OD600, 24 h, basal, primary screen (AID 1089); details: higher = more signal, called active from +8 up or from −8 down;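 further: growth of clinical yeast isolate S. cerevisiae YJM 789 seeded 1000 cells per well; test concentration not given here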
# [13] = S. pombe growth modifiers, basal conditions – strain 972, OD600, 24 h, no modulator, primary screen (AID 1090);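 further: basal condition with compound alone and no growth modifier present; test concentration not given here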; details: S. pombe 972 growth, higher = more signal, called active from +8 up or from −8 down
# [14] = budding yeast growth modifiers under rapamycin – strain BY4716, OD600, 96 h, primary screen (AID 1091); further: test concentration not given here; details: S. cerevisiae BY4716 + rapamycin, higher = more signal, called active from +8 up or from −8 down
# [15] = target: Torsin-1A-interacting protein 2 (Homo sapiens) (UniProt Q8NFQ8); experiment: small molecules binding lysate-expressed LULL1 – cell lysate, human LULL1 lysate, 635/667 nm fluorescence, primary screen (AID 1092); details: small-molecule microarray, hLULL1 lysate binding, 635 nm fluorescence; higher = more signal;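 further: probe is lysate of COS7 cells overexpressing human LULL1; score merges per-feature 667 nm fluorescence with signal-to-noise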
# Chain of Torsin-1A-interacting protein 2 (Homo sapiens) (Q8NFQ8 whole entry, looked up): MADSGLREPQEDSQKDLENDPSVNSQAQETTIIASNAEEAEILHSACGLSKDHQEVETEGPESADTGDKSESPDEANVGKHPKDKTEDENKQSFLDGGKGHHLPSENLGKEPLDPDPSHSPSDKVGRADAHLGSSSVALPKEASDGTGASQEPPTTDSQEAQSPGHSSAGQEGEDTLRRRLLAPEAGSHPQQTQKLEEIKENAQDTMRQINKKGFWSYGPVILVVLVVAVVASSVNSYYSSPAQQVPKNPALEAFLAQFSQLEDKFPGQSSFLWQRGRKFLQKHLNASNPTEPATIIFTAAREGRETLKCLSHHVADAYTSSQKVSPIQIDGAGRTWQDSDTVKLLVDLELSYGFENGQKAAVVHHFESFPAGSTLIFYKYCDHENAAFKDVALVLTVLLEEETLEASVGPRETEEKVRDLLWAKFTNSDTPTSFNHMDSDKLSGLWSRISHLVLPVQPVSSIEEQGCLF
# [16] = optical density change of DRC41 E. coli – strain DRC41, OD650, 24 h, E. coli filamentation project, primary screen (AID 1093);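 further: MC1000 strain lacking acrAB efflux and sulA so SOS filamentation is blocked; test concentration not given here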; details: E. coli DRC41 growth, higher = more signal, called active from +8 up or from −8 down
# [17] = probe aLefty2 binding to arrayed compounds – biochemical, biotinylated probe, 635/667 nm fluorescence, primary screen (AID 1094); details: small-molecule microarray, higher = more signal;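 further: score merges spot fluorescence near 667 nm with spot signal-to-noise ratio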
# [18] = test system: Noggin (protein binding on small-molecule microarray); experiment: small molecules binding Noggin protein – biochemical, 635/667 nm fluorescence, primary screen (AID 1095); details: 635 nm fluorescence, higher = more signal;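 further: score merges 667 nm feature fluorescence with signal to noise over triplicate slides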
# [19] = target: Neurogenic locus notch homolog protein 3 (Homo sapiens) (UniProt Q9UM47); experiment: small molecules binding NOTCH3 protein – biochemical, 635/667 nm fluorescence, primary screen (AID 1096); details: small-molecule microarray, 635 nm fluorescence, higher = more signal
# [20] = probe aEGFR binding to arrayed compounds – biochemical, biotinylated probe, 635/667 nm fluorescence, primary screen (AID 1097); details: small-molecule microarray, higher = more signal;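 further: probe is a biotinylated anti-EGFR antibody binding compounds printed on slides; score combines fluorescence near 667 nm and signal to noise of each spot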
SMILES,composite z-score [1],composite z-score [2],composite z-score [3],composite z-score [4],composite z-score [5],composite z-score [6],composite z-score [7],z-score [8],composite z-score [9],composite z-score [10],composite z-score [11],z-score [12],z-score [13],z-score [14],composite z-score [15],z-score [16],composite z-score [17],composite z-score [18],composite z-score [19],composite z-score [20]
COc1cc(OC)c(C(O)C2C=CC3C(=O)N(c4ccccc4)C(=O)C3N2Nc2ccc(C#N)cc2)cc1Br (stereo not given),1.03,-0.223,0.353,1.17,1.31,1.75,1.34,-0.647 (inactive),1.73,0.219,0.977,-0.459 (inactive),1.86 (inactive),-0.772 (inactive),2.64,-0.409 (inactive),0.929,-0.109,1.15,0.621
CON(C)C(=O)C=C1C[C@@H](c2cccc(Cl)c2)O[C@@H](c2cccc(Cl)c2)O1,-0.0715,1.03,0.0168,-0.0102,-0.0986,1,0.524,-1.83 (inactive),-0.0994,-0.0645,0.945,0.37 (inactive),-0.873 (inactive),6.28 (inactive),0.989,-0.168 (inactive),-0.0309,0.407,0.121,-0.0769
CC(C)CCC[C@@H](C)[C@H]1CC[C@@]2(C)C3=C(CC[C@]12C)[C@@]1(C)CC[C@H](OC(=O)c2ccc(Br)cc2)C(C)(C)C1CC3 (stereo not given in full),-0.571,0.193,-0.128,0.541,0.5,0.0933,0.439,-0.879 (inactive),0.0941,-0.126,0.739,-1.15 (inactive),-1.28 (inactive),-0.346 (inactive),0.172,2.77 (inactive),-0.0542,0.326,0.888,-0.0333
COCCOC(=O)N1C(=O)[C@@]2(c3ccccc31)[C@H](C(=O)N1CCN(c3ncccn3)CC1)[C@H]1C(=O)O[C@H](c3ccccc3)[C@H](c3ccccc3)N1[C@@H]2c1ccc(OCCO)cc1,0.213,0.295,0.0043,1.13,1.29,1.2,1.28,0.795 (inactive),0.593,0.388,1.56,2.53 (inactive),1.1 (inactive),5.84 (inactive),2.56,1.75 (inactive),0.309,0.57,0.817,0.325
C=C(COC)/C(=C/C[C@@H](OC(=O)c1ccncc1)c1cccc(OCCO)c1)c1cnc2ccccc2c1,0.234,1.99,0.0601,1.19,1.76,1.14,1.2,0.589 (inactive),1.47,0.251,1.55,-19.8 (active),-20.6 (active),-3.52 (inactive),2.2,0.682 (inactive),0.266,1.61,1.02,0.0892
NC(=O)NCC#Cc1ccc2c(c1)[C@]1(C(=O)N2)[C@H](C(=O)O)[C@H]2C(=O)O[C@H](c3ccccc3)[C@H](c3ccccc3)N2[C@@H]1c1ccccc1OCCO,0.991,0.396,-0.0749,0.776,0.231,1.99,1.01,-0.765 (inactive),0.734,0.291,1.43,-1.39 (inactive),-1.19 (inactive),-0.675 (inactive),1.43,3.22 (inactive),0.857,1.01,1.11,0.0223
O=C1NC(=O)C2C1C=CC(C(O)c1c(F)cccc1Cl)N2Nc1ccccn1 (stereo not given),0.154,0.238,0.0182,0.474,0.55,1.53,0.633,0.569 (inactive),-0.014,0.0576,0.409,0.107 (inactive),0.983 (inactive),0.0515 (inactive),-0.191,-0.764 (inactive),0.21,0.148,0.01,0.213
CCOC(=O)C[C@H]1[C@H](OC(=O)c2ccccc2-c2ccccc2)[C@@H](NC(=O)CC(C)C)c2cc(OCCCO)ccc2N1C(=O)c1ccc2ccccc2n1,-0.469,0.257,-0.0463,0.414,0.549,-0.121,0.324,0.0832 (inactive),0.535,0.0274,0.0508,-0.0014 (inactive),-0.0812 (inactive),0.116 (inactive),1.19,-0.64 (inactive),-0.158,0.219,-0.0063,0.0111
O=C1O[C@@H](c2ccccc2)[C@@H](c2ccccc2)N2[C@@H](c3ccc(O)cc3)[C@]3(C(=O)Nc4ccc(C#CCCO)cc43)[C@@H](C(=O)NC[C@H](O)c3ccccc3)[C@H]12,0.239,0.762,-0.206,-0.812,-0.724,0.381,1,-0.233 (inactive),-0.0873,-0.134,0.581,0.235 (inactive),-0.137 (inactive),0.914 (inactive),2.9,0.231 (inactive),-0.112,1.11,-0.494,-0.202
